According to article PMC7826789 (International Journal of Molecular Sciences, 2021):

tested on: T1, TRKB; conditions: Compound Concentration (nM):1000
T1 construct: gene NTRK2
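Note: KINOMEscan scanMAX binding as percent activity remaining versus control; lower means stronger binding.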

Row | SMILES | Percent Control [%]
1 | CN1CCN(C(=O)c2ccc(NC(=O)Nc3ccc(N(C)c4ccnc(Nc5ccc(CS(C)(=O)=O)cc5)n4)cc3)cc2)CC1.Cl [GW830263A] | 11
2 | COc1cc2ncnc(Nc3ccc4c(cnn4Cc4ccccc4)c3)c2cc1OC.Cl [GW282449A] | 100
3 | CC1=C(C(=O)Nc2ccc3[nH]ncc3c2)C(c2ccc3ccccc3c2)CC(=O)N1 (stereo not shown) [GSK270822A] | 73
4 | O=C(Nc1n[nH]c2nc(-c3ccc(O)cc3)c(Br)cc12)C1CC1 [SB-725317] | 100
5 | CCS(=O)(=O)c1ccc(OC)c(Nc2ncc(-c3cccc(F)c3)o2)c1 [GW621970X] | 30
6 | COc1ccc2cc(-c3c(-c4ccncc4)nc(-c4ccc(S(C)(=O)=O)cc4C)n3C)ccc2c1 [SB-633825] | 70
7 | COc1ccccc1-c1cc(/C=C2\C(=O)Nc3ncc(Br)cc32)cc(Br)c1O [GW442130X] | 22
8 | CN(C)c1cc2c(Nc3ccc4c(cnn4Cc4ccccc4)c3)ncnc2cn1 [GW282974X] | 92
9 | COc1ccc2[nH]c3c4[nH]c5ccc(OC)cc5c4c4c(c3c2c1)C(=O)NC4=O [GW296115X] | 59
10 | COc1cccc(-n2ncc3c(N/N=C/c4ccncc4)ncnc32)c1 [GW784752X] | 73
11 | CC1=C(C(=O)Nc2ccc3[nH]ncc3c2)C(c2ccc(Cl)c(Cl)c2)CC(=O)N1 (stereo not shown) [GSK299115A] | 97
12 | COc1ccc(COc2ccc(Cc3cnc(N)nc3N)cc2OC)cc1 [GW632580X] | 0.9
13 | NS(=O)(=O)c1ccc(N/N=C2\C(=O)Nc3ccc(Cl)cc32)cc1 [GW280670X] | 94
14 | COc1cccc(-c2c[nH]c3c(N/N=C/c4ccncc4)ncnc23)c1 [GW814408X] | 100
15 | COC(=O)Nc1nc2ccc(Oc3ccc(NC(=O)Nc4cc(C(F)(F)F)ccc4F)cc3)cc2s1.Cl [GW693917A] | 6.2
16 | COc1ccc2c(-c3ccnc(Nc4cccc(OC(F)(F)F)c4)n3)cnn2n1 [GW810372X] | 92
17 | NS(=O)(=O)c1ccc(N/N=C2\C(=O)Nc3ccc(-c4cnco4)cc32)cc1 [GW276655] | 39
18 | Cl.c1ccc(Cc2nc3ccc(Nc4ncnc5ccccc45)cc3[nH]2)cc1 [GR269666A] | 92
19 | C/C(Nc1ccc(S(N)(=O)=O)cc1)=C1/C(=O)Nc2ccccc21 [GW335962X] | 25
20 | COc1cc(N2CCN(C(C)C)CC2)ccc1Nc1nc(Nc2ccc(F)cc2C(=O)NC[C@@H](O)CO)c2cc[nH]c2n1 [GSK1392956A] | 91

Row | SMILES | Percent Control [%]
21 | Nc1ncnc2occ(-c3ccc(NC(=O)Nc4cc(C(F)(F)F)ccc4F)cc3)c12 [GW770249X] | 1.6
22 | CC(C)COC(=O)c1ccc2c(c1)/C(=C/Nc1ccc(S(N)(=O)=O)cc1)C(=O)N2 [GW416981X] | 55
23 | Cl.O=C(Nc1ccc(Oc2ccc3[nH]c(NC(=O)c4ccccc4)nc3c2)cc1)Nc1cc(C(F)(F)F)ccc1F [GW709042A] | 35
24 | CCc1ccc(Oc2nccc(-c3c(-c4ccc(F)cc4)ncn3C3CCNCC3)n2)cc1 [SB-242719] | 98
25 | COc1cc(C)c(N(C)C(=O)CN(C)C)cc1Nc1nc(Nc2cccc(F)c2C(N)=O)c2cc[nH]c2n1 [GSK2219385] | 100
26 | NS(=O)(=O)c1ccc(Nc2ncc(-c3ccccc3)o2)cc1 [GW572399X] | 72
27 | CCS(=O)(=O)c1ccc(OC)c(Nc2ncc(-c3cccc(OC)c3)o2)c1 [GW580509X] | 46
28 | C[C@@H](Oc1cc(-n2cnc3ccc(OC4CCN(C)CC4)cc32)sc1C(N)=O)c1ccccc1Cl [GSK579289A] | 82
29 | COc1cc2ncn(-c3cc(O[C@H](C)c4ccccc4Cl)c(C(N)=O)s3)c2cc1OC [GSK237701A] | 51
30 | O=C1Nc2ccc(C(=O)c3ccco3)cc2C1=Cc1cc(Cl)c(O)c(Cl)c1 [GW406108X] | 75
31 | Cc1cc(O)cc(C)c1/C=C/c1cncc(C(N)=O)c1 [GW435821X] | 94
32 | COc1cc(/C=N/Nc2ncnc3[nH]ncc23)ccc1O [GW578748X] | 70
33 | COc1cc(C=NNc2ncnc3c2cnn3-c2ccccc2)ccc1O [GW513184X] | 100
34 | NS(=O)(=O)c1ccc(N/N=C2\C(=O)Nc3ccc(C(=O)NCCc4c[nH]cn4)cc32)cc1 [GW300660X] | 52
35 | Cl.O=C(Nc1ccc(Oc2ccc3[nH]c(NC(=O)c4ccco4)nc3c2)cc1)Nc1cc(C(F)(F)F)ccc1F [GW683134A] | 6
36 | CN(C)CCNC(=O)Nc1ccc(N(C)c2ccnc(Nc3ccc(CS(C)(=O)=O)cc3)n2)cc1.Cl [GW830900A] | 34
37 | CCn1c(-c2nonc2N)nc2c(C#CC(C)(C)O)nc(OCCNC)cc21.Cl [GSK949675] | 100
38 | NS(=O)(=O)c1ccc(N/N=C2\C(=O)Nc3ccc(C(=O)NCc4ccncc4)cc32)cc1 [GW300657X] | 21
39 | Cl.O=S1CCN(Cc2ccc(-c3ccc4ncnc(Nc5ccc(OCc6ccccc6)c(F)c5)c4c3)o2)CC1 [GW576924A] | 100
40 | Cl.O=C(O[C@H]1CN[C@H](C#Cc2cc3ncnc(Nc4ccc5c(cnn5Cc5ccccc5)c4)c3s2)C1)N1CCOCC1 [GSK200398A] | 87
